# MEKK2mut PB1 HTS: signal of MEK5 binding to mutant human MEKK2 PB1 domain; bead flow cytometry, Alexa488-MEK5 binding to MEKK2 mutant; 0.35% of 290,000 active; percent response, % at 10 µM; AID 1530; in the data active = percent response above about 24%, passing the limit was not always enough
# MEKK2 WT-MEK5: raises or lowers MEK5 binding to wildtype human MEKK2 PB1 domain. Q9Y2U5. bead flow cytometry, Alexa488-MEK5 binding to MEKK2 WT; actives lie on both sides. binding response (% of control), % at 10 µM. 1.1% of 290,000 active; in the data active = binding response below about 67% or above about 130%
# VLA-4 inh: inhibition in a human VLA-4 binding assay | AID 2557 | VLA-4 expressing cells, ligand binding flow cytometry | P13612 | inhibition, % (about 7 µM as worked out from the volumes in the protocol) | 0.2% of 330,000 active; in the data active = inhibition above about 50%
# MEKK3 PB1 HTS: raises or lowers MEK5 binding to the human MEKK3 PB1 domain; binding response (% of control), % at 10 µM; 1.4% of 290,000 active; AID 1529; Q99759; bead-based flow cytometry, Alexa488-MEK5 binding to MEKK3; actives lie on both sides; 0 = blocked by unlabeled MEK5, 100 = vehicle;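 active = binding response more than 3 SD above or below the average of its plate-row segment, actives on both sides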;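 also: Alexa488 bead fluorescence after subtracting the streptavidin-only scavenger bead signal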
# Target sequence (Q99759 whole entry, looked up, the tested form may be a part): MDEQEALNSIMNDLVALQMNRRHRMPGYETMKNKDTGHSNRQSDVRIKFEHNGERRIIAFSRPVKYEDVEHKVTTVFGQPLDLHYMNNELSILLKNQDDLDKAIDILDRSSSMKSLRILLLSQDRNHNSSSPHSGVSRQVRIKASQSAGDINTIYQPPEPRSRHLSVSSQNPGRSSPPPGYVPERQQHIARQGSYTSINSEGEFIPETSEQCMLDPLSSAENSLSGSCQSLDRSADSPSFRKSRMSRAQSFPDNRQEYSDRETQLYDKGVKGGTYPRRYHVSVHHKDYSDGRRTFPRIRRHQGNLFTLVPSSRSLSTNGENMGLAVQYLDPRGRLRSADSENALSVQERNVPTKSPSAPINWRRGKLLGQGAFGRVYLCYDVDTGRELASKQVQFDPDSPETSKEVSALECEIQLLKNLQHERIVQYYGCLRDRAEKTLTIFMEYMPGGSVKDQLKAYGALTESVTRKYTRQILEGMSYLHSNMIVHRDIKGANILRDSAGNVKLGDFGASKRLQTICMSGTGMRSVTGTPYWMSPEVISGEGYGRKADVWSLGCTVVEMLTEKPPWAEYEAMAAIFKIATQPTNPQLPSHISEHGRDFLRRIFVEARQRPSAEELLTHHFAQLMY
# VLA-4 mod pick: human VLA-4 allosteric modulation in cherry picked compounds; shares compounds with VLA-4 inh; U937 cells, HUTS-21 LIBS mAb binding, flow cytometry; LDV ligand present at threefold Kd; inhibition, % at 6.7 µM; 2% of 1,300 active; AID 2813; in the data active = inhibition above about 40%
# A number is an active result; - = inactive; . = no result given; ! = not confirmed by another sample. In the library only some 2.2% were active in any assay of this set; here they are far more common.
SMILES,MEKK2mut PB1 HTS,MEKK2 WT-MEK5,VLA-4 inh,MEKK3 PB1 HTS,VLA-4 mod pick
CCC1(C)CC2(CCCN(CCC(=O)c3ccccc3)C2)CCO1 (centres undefined),-,-,-,-,.
CCCn1c(N)c(N(CCOC)C(=O)CSCC(=O)Nc2cccc(C)c2)c(=O)[nH]c1=O,.,.,-,.,.
O=C(O)c1ccc(S(=O)(=O)N2CCc3ccccc3C2)cc1,-,-,-,-,.
COc1ccc(CCN2C(=O)C(O)=C(C(C)=O)C2c2ccccc2OC)cc1OC (centres undefined),-,-,-,-,.
COc1cc(OC)cc(C(=O)NNC(=S)NCc2ccco2)c1,-,-,52.6,-,-
O=C(COC(=O)c1ccc(O)cc1)NCCC1=CCCCC1,-,-,61,-,-
O=c1c2ccccc2nc2n1CCc1c-2[nH]c2ccccc12,.,.,51,.,-
Cc1ccccc1C(=O)N1CCC(C(=O)Nc2ccccn2)CC1,.,.,51,.,-
O=C(O)C1CCCN(S(=O)(=O)c2ccccc2)C1 (centres undefined),-,-,-,-,.
COc1ccccc1C(=O)NC(=O)COC(=O)CNC(=O)c1ccccc1,.,.,-,.,.
O=C(Nc1cccc(Cl)c1)OCc1cncs1,-,-,-,-,-
COc1cc2c(cc1NC(=O)c1ccc(C(C)(C)C)cc1)CCCC2,.,.,82,.,-
COc1ccccc1NC(=O)C(C)N1C(=O)C2CCCCC2C1=O (centres undefined),.,.,-,.,.
CCCC(=O)Nc1cccc(Oc2nc(C)cc(C)c2C#N)c1,-,-,89,-,-
CCOc1ccc(S(=O)(=O)Nc2ccccc2C(=O)N(C)C2CCN(C)CC2)cc1,.,.,50,.,-
CCCCc1ccc(-n2c(Cc3cccs3)n[nH]c2=S)cc1,-,-,55,-,-
C[C@]12CCC(=O)C=C1CC[C@@H]1[C@@H]2[C@@H](O)C[C@@]2(C)[C@H]1CC[C@]2(O)C(=O)COC(=O)CCC(=O)O,-,-,53!,-,-
Cc1ccc(C(=O)Nc2cccc(C(F)(F)F)c2)cc1NC(=O)c1c[nH]c2cc(C(F)(F)F)ccc2c1=O,.,.,-,.,.
COc1ccc(CNC(=O)c2ccc(CS(=O)(=O)c3ccc(C)cc3)o2)cc1,-,-,-,-,.
COc1ccc2[nH]c(C)c(CCNC(=S)Nc3cc(C)cc(C)c3)c2c1,-,-,-,-,.
COc1ccc(OC)c(N(CC(=O)Nc2cccnc2)S(=O)(=O)c2ccccc2)c1,-,-,63.1,-,-
O=C(OCc1c(F)cccc1Cl)c1cccnc1Cl,-,-,50.6,-,-
O=C(COc1ccc(Br)cc1)NCCCNC(=O)c1ccncc1,-,-,-,-,.
Cc1ccc(C)c(N2CCN(C(=O)c3ccc4nc(N5CCOCC5)sc4c3)CC2)c1,-,-,-,-,-
CC(C)Oc1ccccc1C1CC(=O)Nc2cc3c(cc21)OCO3 (centres undefined),-,-,56.8,-,42.2
SMILES,MEKK2mut PB1 HTS,MEKK2 WT-MEK5,VLA-4 inh,MEKK3 PB1 HTS,VLA-4 mod pick
CCN1CCN(Cc2ccc(NC(=O)c3cc(NC(=O)N4CCNC4=O)cc(OC)c3)cc2C(F)(F)F)CC1,-,-,55,-,-
CC(C)COCC1CC2(CC(C)(c3csc(N)n3)OC2=O)C(=O)O1 (centres undefined),-,-,.,-,.
Cc1ccnc2nc(C(=O)OCC(=O)NCc3cccc(Cl)c3)nn12,.,.,-,.,.
COc1ccc(C(C#N)c2ccc(=O)[nH]n2)cc1 (centres undefined),-,-,55,-,-
NC(=O)c1nn(-c2ccccc2)nc1NC(=O)CN1CCCC1,-,-,-,-,.
CCOC(=O)c1ccc(NC(=O)Cn2nnc(-c3ccc(F)cc3)n2)cc1,-,-,-,-,.
CCOc1ccc(C(=O)NCCC2=CCCCC2)cc1OCC,-,-,52,-,-
Cc1ccc(NC(=O)C(C)c2ccc(-c3ccccc3)c(F)c2)cc1 (centres undefined),-,-,88.3,-,-
Cc1cc(=O)oc2cc(OC(C)C(=O)NCCCN3CCCC3=O)c(Cl)cc12 (centres undefined),-,-,51.8,-,-
O=C(O)c1cc(-c2ccccc2)n(-c2ccccc2)n1,-,-,-,-,.
Cc1c(C)n(C)c2ccc(C(=O)NCCc3ccco3)cc12,-,-,-,-,.
COC(=O)CN1C(=O)C(C)(C)Oc2ccc(C(=O)Nc3ccccc3F)cc21,-,-,-,-,.
O=C(NNc1ccc(Cl)cc1)c1c(F)cccc1Cl,-,-,-,-,.
CCOc1cccc(C2CC(=O)Nc3cc(OC)c(OC)cc32)c1 (centres undefined),-,-,51,-,-
COc1ccc(CN(C)CC2CCCN(CCc3ccc(F)cc3)C2)cc1OC (centres undefined),-,-,-,-,.
Cc1ccc(S(=O)(=O)N2[C@@H](c3ccc(Cl)cc3)C(C(=O)O)=C[C@H]2CC2CCCC2)cc1,.,.,-,.,-
COc1cc2c(cc1OC)C(c1ccc(Br)cc1)CC(=O)N2 (centres undefined),-,-,-,-,-
N=C1S/C(=C\c2ccccc2F)C(=O)N1c1ccc(F)cc1,-,-,-,-,.
Cc1cc(=O)[nH]c(N/N=C/c2ccc(Cl)cc2Cl)n1,-,-,-,-,.
Cc1c(NC(=O)CN2CCN(C(=O)c3ccco3)CC2)c(=O)n(-c2ccccc2)n1C,-,-,-,-,-
Fc1ccccc1-c1csc(=Nc2cccnc2)n1CC1CCCO1 (centres undefined),-,-,-,-,.
COc1cc(S(=O)(=O)N(C)C2CCCCC2)c(C)cc1C,-,-,.,-,.
O=C(Nc1nncs1)C12CC3CC(CC(Cl)(C3)C1)C2,-,-,-,-,.
COc1ccccc1N(CC(=O)Nc1ccccc1C(=O)N1CCOCC1)S(C)(=O)=O,-,-,-,-,.
COc1ccc(C=O)cc1CSc1ccccn1,-,-,-,-,.
SMILES,MEKK2mut PB1 HTS,MEKK2 WT-MEK5,VLA-4 inh,MEKK3 PB1 HTS,VLA-4 mod pick
CC1CCCCN1CCCNC(=O)c1ccc(Br)cc1 (centres undefined),-,-,-,-,.
Cc1[nH]c2ccccc2c1/C=N/NC(=O)c1ccccc1,-,-,-,-,-
CCC(C(=O)NC1CCCC1)N(C(=O)Cn1nnc(-c2cccs2)n1)c1cnc2ccccc2c1 (centres undefined),-,-,-,-,.
COc1ccc(C(=O)Nc2ccccc2C(=O)NC(Cc2ccc(O)cc2)C(=O)NNC(=O)c2ccncc2)cc1 (centres undefined),-,-,56,-,-
COC(=O)c1ccc(C(=S)N2CCCCC2)cc1,-,-,57,-,-
CCOC(=O)c1c(C)n(C)c2cc(-c3cccc(C(F)(F)F)c3)c(O)cc12,-,-,-,-,.
CCN(CC(=O)Nc1c(F)cccc1F)C(=O)c1cccc(S(=O)(=O)N2CCCCCC2)c1,.,.,-,.,.

# Screening results (PubChem)
